Assay results: PubChem BioAssay AID1224921 (Broad Institute, 2016)
Among all 1,400 compounds or so, about 350 (25%) were called active. Another 2% or so got no clear call; they are omitted. How the calls were made is not given here. The list is a sample of the results. Entries with a potency or affinity are not part of this list.

Assay: inhibitors of Clostridioides difficile proliferation – 4-point retest, confirmation (AID 1224921);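 further: plate controls were DMSO wells for no effect and levofloxacin 16 µg/mL wells for full effect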
Conditions: Clostridioides difficile clinical isolate growth, OD600, 24 h, hits give low values; at 30 µM unless noted

Max activity, inactive:
NC(=O)[C@H]1[C@@H]2C(=O)O[C@@H](c3ccccc3)[C@@H](c3ccccc3)N2[C@@H](c2ccccc2OCCO)[C@]12C(=O)Nc1ccc(C#CC3(O)CCCCCC3)cc12 16.8% [at 8 µM]
COc1ccc(C#Cc2ccc3c(c2)[C@]2(C(=O)N3)[C@H](C(N)=O)[C@H]3C(=O)O[C@H](c4ccccc4)[C@H](c4ccccc4)N3[C@@H]2c2ccc(O)cc2)cc1 23.8%
CC(=O)N(C)C[C@@H]1Oc2ncc(C#Cc3ccc(F)cc3)cc2C(=O)N([C@H](C)CO)C[C@@H]1C 22.7%
C[C@H]1CN([C@@H](C)CO)C(=O)c2cc(NC(=O)Nc3cccc4ccccc34)ccc2O[C@@H]1CN(C)S(=O)(=O)c1ccccc1 37.2%
CO[C@H]1CN(C)C(=O)c2cc(NS(C)(=O)=O)ccc2OC[C@H](C)N(Cc2ccccn2)C[C@@H]1C 2.2%
CO[C@H](CN(C)Cc1cc(F)ccc1F)[C@@H](C)CN(C(=O)Nc1ccc(F)cc1)[C@@H](C)CO 21.5%
C/C=C/[C@@H](CCn1cc(CCO)nn1)[Si](C)(C)c1ccc(OC)cc1 -14.8% [at 0.5 µM]
C[C@H](NC(=O)N(C)C[C@@H]1OCc2ccccc2-c2c(n(C)c3ccccc23)C(=O)N([C@@H](C)CO)C[C@H]1C)c1ccccc1 26.5% [at 8 µM]
CN(C)CCCNC(=O)[C@H]1[C@H](CO)[C@H]2Cn3c(ccc(-c4cccc(F)c4)c3=O)[C@@H]1N2C -8.59%
CNC[C@H]1Oc2cc(-c3ccccc3F)ccc2S(=O)(=O)N([C@H](C)CO)C[C@@H]1C 14%
Cc1ccccc1-c1ccc2c(c1)O[C@@H](CN(C)Cc1ccncc1)[C@@H](C)CN([C@@H](C)CO)S2(=O)=O 40.4%
C/C=C/c1cnc2c(c1)C(=O)N([C@@H](C)CO)C[C@@H](C)[C@@H](CN(C)Cc1ccc(F)cc1)O2 19.7%
C[C@H](CO)N1C[C@H](C)[C@H](CN(C)Cc2ccc(C(=O)O)cc2)Oc2ncc(C#CCN(C)C)cc2C1=O -7.61% [at 8 µM]
CO[C@@H]1CN(C)C(=O)c2ccc(NC(=O)c3nc4ccccc4s3)cc2OC[C@H](C)N(Cc2cccnc2)C[C@@H]1C -17.1% [at 1.95 µM]
CCCN1C[C@H](C)[C@@H](OC)CN(C)C(=O)c2cc(NC(=O)CC)ccc2OC[C@H]1C -10.4% [at 0.5 µM]
Cc1ccc(-c2ccc3c(c2)O[C@H](CN(C)Cc2ccncc2)[C@@H](C)CN([C@H](C)CO)S3(=O)=O)cc1 -11.4% [at 8 µM]
CO[C@@H]1CN(C)C(=O)c2ccc(NC(=O)C3CC3)cc2OC[C@@H](C)N(Cc2cncnc2)C[C@@H]1C -9.09% [at 1.95 µM]
CCCC#Cc1ccc2c(c1)O[C@@H](CN(C)C(=O)c1ccccc1F)[C@@H](C)CN([C@@H](C)CO)S2(=O)=O 23.4%
C[C@@H]1CN([C@@H](C)CO)C(=O)Cc2cc(NC(=O)c3ccncc3)ccc2O[C@H]1CN(C)Cc1ccc(Cl)c(Cl)c1 36.8% [at 8 µM]
COc1ccc(CNC(=O)C[C@H]2CC[C@H](NC(=O)c3cccc(F)c3)[C@@H](CO)O2)cc1 -5.36% [at 1.95 µM]
C[C@H]1CCCCO[C@H](CN(C)Cc2ccc3c(c2)OCO3)[C@@H](C)CN([C@@H](C)CO)C(=O)c2cc(NC(=O)Nc3ccc(F)cc3)ccc2O1 29.6%
O=C(NCCc1ccccc1)[C@@H]1[C@@H](CO)[C@@H]2Cn3c(cccc3=O)[C@H]1N2C(=O)C1CC1 -6.59%
CCCN1C[C@H](C)[C@@H](OC)CN(C)C(=O)c2ccc(NC(=O)Nc3c(C)noc3C)cc2OC[C@H]1C 6.66%
CO[C@H]1CN(C)C(=O)c2cc(NC(=O)Nc3ccc(Cl)cc3)ccc2OC[C@H](C)N(C(=O)Nc2c(C)noc2C)C[C@@H]1C -13% [at 8 µM]
Cc1ccc(-c2ccc3c(c2)O[C@H](CN(C)Cc2cccnc2)[C@@H](C)CN([C@H](C)CO)S3(=O)=O)cc1 31.7%
CO[C@@H]1CN(C)C(=O)c2ccc(NS(=O)(=O)c3ccc(C)cc3)cc2OC[C@@H](C)N(C(=O)NC(C)C)C[C@H]1C 14.4%
CCCN1C[C@H](C)[C@H](OC)CN(C)C(=O)c2cc(NC(=O)CC)ccc2OC[C@@H]1C 7.21% [at 8 µM]
O=C(C[C@@H]1C=C[C@@H](NC(=O)Cc2ccccn2)[C@H](CO)O1)NCCCN1CCOCC1 2.76% [at 0.5 µM]
CC(C)CC#Cc1ccc2c(c1)O[C@@H](CN(C)Cc1ccncc1)[C@H](C)CN([C@@H](C)CO)S2(=O)=O 29.7%
COc1ccc(-c2ccc([C@@H]3[C@@H](CO)N(C(=O)C4CCCC4)[C@H]3C#N)cc2)cc1 25% [at 7.5 µM]
CCCC(=O)Nc1ccc2c(c1)C(=O)N(C)C[C@H](OC)[C@H](C)CN(Cc1ccc(F)cc1)[C@@H](C)CO2 17.3%
C[C@@H]1CN([C@H](C)CO)C(=O)c2cc(C#Cc3ccccc3F)cnc2O[C@@H]1CN(C)C(=O)C1CCOCC1 17.1%
CC(=O)N(C)C[C@H]1Oc2ncc(C#Cc3ccccc3F)cc2C(=O)N([C@@H](C)CO)C[C@@H]1C 60.6%
COc1cccc(C#Cc2cnc3c(c2)C(=O)N([C@H](C)CO)C[C@@H](C)[C@H](CN(C)C)O3)c1 6.76%
COc1cccc(C#Cc2cnc3c(c2)C(=O)N([C@@H](C)CO)C[C@H](C)[C@@H](CN(C)C)O3)c1 -9.5% [at 1.95 µM]
CCNC(=O)C[C@H]1C=C[C@H](NS(=O)(=O)c2ccc(F)cc2)[C@H](CO)O1 -12%
O=C(C[C@@H]1C[C@H]2c3cc(NC(=O)Nc4ccc(C(F)(F)F)cc4)ccc3O[C@H]2[C@@H](CO)O1)NCc1ccc2c(c1)OCO2 -23.2% [at 8 µM]
CO[C@@H]1CN(C)C(=O)c2ccc(NS(=O)(=O)c3ccccc3C)cc2OC[C@@H](C)N(S(C)(=O)=O)C[C@H]1C -12.6% [at 8 µM]
C[C@@H]1CN([C@@H](C)CO)S(=O)(=O)c2ccc(C#Cc3ccc(F)cc3)cc2O[C@@H]1CN(C)C(=O)NC1CCCCC1 -4.75% [at 8 µM]
C[C@@H]1CN([C@@H](C)CO)C(=O)c2cc(NS(=O)(=O)c3ccc(Cl)cc3)ccc2O[C@@H]1CN(C)Cc1ccccc1 18.9%
CO[C@@H]1CN(C)C(=O)c2ccc(NC(=O)C3CCC3)cc2OC[C@H](C)N(C(=O)CN(C)C)C[C@@H]1C -13.6% [at 0.5 µM]
CO[C@H]1CN(C)C(=O)c2ccc(NC(=O)C3CCC3)cc2OC[C@H](C)N(C(=O)CN(C)C)C[C@H]1C -8.4%
CO[C@H]1CN(C)C(=O)c2cc(NC(=O)C3CCOCC3)ccc2OC[C@H](C)N(C(=O)c2ccccc2)C[C@H]1C -6.51%
CO[C@H]1CN(C)C(=O)c2cc(NC(=O)C3CCOCC3)ccc2OC[C@@H](C)N(C(=O)c2ccccc2)C[C@H]1C -10.4% [at 1.95 µM]
CO[C@@H]1CN(C)C(=O)c2cc(NC(=O)C3CCOCC3)ccc2OC[C@H](C)N(C(=O)c2ccccc2)C[C@H]1C -8.41% [at 0.5 µM]
CO[C@H]1CN(C)C(=O)c2cc(NC(=O)C3CC3)ccc2OC[C@H](C)N(C(=O)c2ccccn2)C[C@@H]1C 5.91%
C[C@H]1CN([C@@H](C)CO)S(=O)(=O)c2ccc(C#CCC3CCCC3)cc2O[C@@H]1CN(C)C(=O)CC1CC1 19.7% [at 8 µM]
CO[C@H]1CN(C)C(=O)c2ccc(NC(=O)c3nc4ccccc4s3)cc2OC[C@H](C)N(Cc2cccnc2)C[C@H]1C 37.7%
CO[C@@H]1CN(C)C(=O)c2cc(NC(=O)Nc3ccccc3Cl)ccc2OC[C@@H](C)N(S(C)(=O)=O)C[C@H]1C -12.2% [at 0.5 µM]
O=C(CN1CCOCC1)N[C@@H]1CC[C@@H](CCNS(=O)(=O)c2ccccc2F)O[C@@H]1CO -8.89% [at 0.5 µM]
C[C@@H]1CN([C@@H](C)CO)C(=O)c2ccccc2-c2ccccc2CO[C@H]1CN(C)S(=O)(=O)c1ccc(Cl)cc1 33.2% [at 35 µM]
C[C@H](CO)N1C[C@H](C)[C@H](CN(C)S(=O)(=O)c2ccccc2)Oc2ccc(NC(=O)Nc3cccc4ccccc34)cc2C1=O -17.7% [at 8 µM]
C[C@H](CO)N1C[C@H](C)[C@@H](CN(C)Cc2ccc3c(c2)OCO3)Oc2c(NC(=O)Nc3ccc(C(F)(F)F)cc3)cccc2C1=O 43.3%
C[C@H](CO)N1C[C@H](C)[C@H](CN(C)C(=O)NC2CCCCC2)Oc2c(NC(=O)Nc3ccc(C(F)(F)F)cc3)cccc2C1=O 35.7% [at 1.95 µM]
C[C@@H]1CN([C@H](C)CO)C(=O)c2cccc(NC(=O)Nc3ccc(C(F)(F)F)cc3)c2O[C@H]1CN(C)Cc1ccc2c(c1)OCO2 43.4% [at 8 µM]
C[C@@H]1CN([C@@H](C)CO)C(=O)c2cccc(NC(=O)Nc3ccc(F)cc3)c2O[C@H]1CN(C)CC1CCCCC1 13.5% [at 8 µM]
